Screening results deposited in PubChem by several laboratories.
PAX8 inh HTS – PAX8 transcriptional activity inhibition; RMG-I TPO-luciferase reporter, SteadyGlo, 24 h; inhibition, % at 12.6 µM; 360,000 compounds, 1.2% hits; AID 652154;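 active = mean replicate inhibition at least 60% with every replicate also reaching 60%; inconclusive = only one of the two criteria is met; inactive = mean below 60% and not all replicates reaching 60%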;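 note: luciferase light reporting Pax8 driven TPO promoter activity; plate controls were median of neutral control wells for no effect and mitoxantrone controls for full effect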
CF NFkB block – inhibitors of cystic fibrosis induced NF-kB; AID 588850; 360,000 compounds, 0.86% hits; inhibition, % at 5 µM; KKLEB NF-kB-GFP reporter, PAF-induced, GFP fluorescence overnight;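 active = at least 50% inhibition at 5 µM, scaled per plate between neutral and stimulator controls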;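 note: PAF is a Pseudomonas aeruginosa culture filtrate used as stimulus; plate controls were PAF-stimulated DMSO wells for no effect and unstimulated DMSO wells for full effect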
EWS-Fli inh – EWS/Fli transcriptional activity inhibition; AID 651661; A673 NR0B1-luciferase reporter, viability-normalised; inhibition, % at 12.6 µM; 350,000 compounds, 0.67% hits;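 active = mean inhibition of at least 50% after viability correction, with every replicate also passing that limit; inconclusive = mean reaches 50% but only one of two replicates passes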;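 note: firefly luciferase signal divided by Alamar Blue viability fluorescence both relative to DMSO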
KKLEB cytotox – counter-screen for CF NF-kB inhibitors: cytotoxicity; activity change (cytotoxicity), % at 5 µM; 360,000 compounds, 0.36% hits; KKLEB CF airway cells viability, ATPlite luminescence, overnight; hits give low values; cells stimulated with P. aeruginosa culture filtrate; AID 602141;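 active = corrected activity change at or below -50% at 5 µM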
HIF-2a inh – inhibitors of HIF-2a; 786-0 RCC cells HIF-2a reporter, luciferase luminescence, overnight; AID 624352; inhibition, % at 18.8 µM; 360,000 compounds, 0.72% hits;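 active = inhibition of the luminescence signal of 40% or more relative to plate controls, in a single-dose primary screen at 18.75 µM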
Numbers without * were called inactive; ? = inconclusive; nt = no result shown. Rows were chosen to be rich in hits. Some 2.1% of all compounds tested hit in one or more screens of this group.

SMILES	PAX8 inh HTS	CF NFkB block	EWS-Fli inh	KKLEB cytotox	HIF-2a inh
O=C1/C(=C/c2cccs2)SC(=S)N1CCCC(=O)N(CCO)c1ccccc1	31.8	2.3	3.6	-2.9	20.5
Fc1cccc(CN2C[C@@H]3N[C@H](C2)C3c2ccc(-c3cncnc3)cc2)c1 (stereo partly specified)	8.4	nt	23.1	nt	nt
N#Cc1ccc(-c2cccs2)nc1SCc1cccnc1	49.7	17.9	54.4*	-14.6	-20.7
COc1ccc(-c2oc3ncnc(NCCCN4CCOCC4)c3c2-c2ccc(OC)cc2)cc1	nt	10.8	nt	-26.8	38.7
N#Cc1c(Cl)nsc1NC(=O)c1ccccc1	41.7	51.6*	0.6	-39.4	-122.2
CC(C)c1nnc(NC(=O)CCC(=O)NCc2ccccc2Cl)s1	-4.4	4.1	nt	-4.7	-10.6
COCC(=O)N1[C@@H](CO)[C@@H](c2ccc(-c3cccc(F)c3)cc2)C12CN(C(=O)C1CC1)C2	nt	nt	-5.0	nt	nt
CCC(=O)N1[C@@H](CO)[C@H](c2ccccc2)C12CN(C(=O)NC1CCCC1)C2	nt	nt	-2.5	nt	nt
CCCC(=O)Nc1ccc2c(c1)C(=O)N(C)[C@H]1CC[C@@H](CC(=O)NCCc3ccccc3)O[C@@H]1CO2	10.4	nt	-0.5	nt	nt
Cc1ccnc2ccc(SC(F)(F)F)cc12	86.7*	2.4	7.9	5.0	13.9
C[C@@H]1CCCCO[C@H](CN(C)Cc2ccc(C(=O)O)cc2)[C@@H](C)CN([C@H](C)CO)C(=O)c2cc(NS(=O)(=O)c3ccc(F)cc3)ccc2O1	-3.7	nt	-13.5	nt	nt
C[C@H](CO)N1C[C@H](C)[C@@H](CN(C)Cc2ccccn2)Oc2ncc(-c3ccc(C#N)cc3)cc2C1=O	nt	nt	-6.2	nt	nt
Cc1noc(C)c1S(=O)(=O)N(C)C[C@H]1Oc2ccc(NS(=O)(=O)c3ccccc3)cc2C(=O)N([C@@H](C)CO)C[C@H]1C	-3.1	nt	-12.2	nt	nt
COc1cc(SC)ccc1C(=O)Nc1ccc(Cl)cn1	-149.6	-17.2	83.6*	-68.9*	53.1*
O=C(Nc1nc2ccccc2s1)c1cnccn1	nt	-25.6	nt	12.0	-137.6
C[C@H]1CN([C@@H](C)CO)S(=O)(=O)c2ccc(/C=C/c3ccccc3)cc2O[C@H]1CN(C)C(=O)Nc1cc(F)ccc1F	63.9*	nt	16.2	nt	nt
NC(=O)CC(NC(=O)c1cccc(Br)c1)c1ccc(N2CCN(c3ccccn3)CC2)c([N+](=O)[O-])c1 (stereo unspecified)	12.2	-19.4	2.3	-13.5	81.4*
O=C(N/N=C/c1c(O)ccc2ccccc12)c1cccc(C(F)(F)F)c1	69.8*	49.6	nt	-51.7*	-21.0
C/C(=N\NC(=O)c1ccc(F)cc1)c1ccccn1	62.5*	-7.2	-30.8	-10.1	-124.7
Cc1c(O)ccc(/C=N/Nc2nc(-c3cccnc3)nc3ccccc23)c1O	46.0	60.6*	-54.6	-4.9	-245.4
C=CCNC(=O)[C@@H]1[C@H]2C(=O)O[C@H](c3ccccc3)[C@H](c3ccccc3)N2[C@H](c2ccccc2OCCO)[C@@]12C(=O)N(C(=O)OCCOC)c1ccc(C#CCC(C(=O)OC)C(=O)OC)cc12	103.6*	nt	58.5*	nt	nt
COc1ccccc1CNC(=O)C[C@@H]1C[C@@H]2c3cc(NC(=O)Nc4ccc(C(F)(F)F)cc4)ccc3O[C@@H]2[C@H](CO)O1	6.6	nt	-8.1	nt	nt
C/C(=N\NC(=O)c1nn(C)cc1Br)c1ccc(NC(=O)c2ccncc2)cc1	86.6*	3.8	-14.7	5.0	-19.6
C[C@H]1CCCCO[C@H](CN(C)S(=O)(=O)c2cn(C)cn2)[C@@H](C)CN([C@@H](C)CO)C(=O)c2cc(NS(=O)(=O)c3ccc(F)cc3)ccc2O1	-11.9	nt	1.2	nt	nt
COc1ccc(C#Cc2ccc([C@H]3[C@@H](CO)N4CCCCN(C(=O)Nc5ccccc5)C[C@@H]34)cc2)cc1	0.7	nt	14.0	nt	nt
SMILES	PAX8 inh HTS	CF NFkB block	EWS-Fli inh	KKLEB cytotox	HIF-2a inh
CCCC(=O)N(C1CC(C)C(C#N)(C#N)C1(C#N)C#N)N(C)C (stereo unspecified)	67.6*	10.9	14.4	1.1	85.7*
COc1ccc(C[C@@H]2OC3(C=CC(=O)C=C3)O[C@H]2Cc2ccc(OC)cc2)cc1	nt	85.0*	nt	-77.7*	87.2*
Cc1ccc(S(=O)(=O)Nc2ccc3c(c2)CC(=O)N([C@@H](C)CO)C[C@@H](C)[C@@H](CN(C)Cc2ccc(C(F)(F)F)cc2)O3)cc1	62.0*	nt	23.5	nt	nt
OC[C@H]1Nc2ccc(C#Cc3ccccc3)cc2[C@@H]2[C@H]1CCN2Cc1nccs1	-36.9	nt	-18.9	nt	nt
Cc1c(/C(O)=C2/C(=O)C(=O)N(Cc3cccnc3)C2c2cccs2)cnn1-c1ccccc1 (stereo unspecified)	nt	-1.6	nt	-5.5	-18.2
O=[N+]([O-])c1ccc2nc(C3CCCCC3)[nH]c2c1	9.3	2.8	-59.6	6.9	-124.6
CC(=O)N[C@H]1C[C@@H]2O[C@@H](CO)CC[C@@H]2O[C@@H]1CCc1ccc(C#CC2(O)CCCC2)cc1	nt	nt	9.1	nt	nt
C[C@@H]1CCCCO[C@@H](CN(C)C(=O)Nc2ccc(F)cc2)[C@H](C)CN([C@H](C)CO)C(=O)c2cc(NC(=O)CCCN(C)C)ccc2O1	-1.2	nt	nt	nt	nt
O=C([C@@H]1N[C@@H]2c3ccc(C4=CCCCC4)c(=O)n3C[C@@H]2[C@H]1CO)N1CCc2ccccc2C1	-7.0	nt	-21.9	nt	nt
CN1C(=O)/C(=C/c2cccc([N+](=O)[O-])c2)C(=O)N1c1ccccc1	11.0	-2.1	17.6	-1.1	9.0
C[C@@H]1CN([C@@H](C)CO)C(=O)Cc2cc(NS(=O)(=O)c3ccc(F)cc3)ccc2O[C@H]1CN(C)Cc1ccc(C(F)(F)F)cc1	89.5*	nt	31.2	nt	nt
COc1ccc(C(=O)Nc2nc3cc4c(cc3s2)OCO4)c(OC)c1	-182.4	48.9	-45.0	-54.4*	-308.1
CO[C@H]1CN(C)C(=O)c2cc(NC(=O)c3ccccc3)ccc2OC[C@H](C)N(C(=O)CN(C)C)C[C@@H]1C	nt	nt	-2.1	nt	nt
Cn1c(-c2ccc(C#N)cc2)c(C#Cc2ccccc2)c2ccccc21	-9.1	-6.9	-23.9	10.2	-73.8
COc1ccc(CCn2c(SCC(=O)Nc3cc(C)on3)nc3ccccc3c2=O)cc1OC	nt	64.1*	nt	-78.8*	4.5
C/C=C/c1ccc([C@@H]2[C@H](CO)N(CCC(F)(F)F)C23CN(C(=O)COC)C3)cc1	4.6	nt	-6.3	nt	nt
CO[C@@H]1CN(C)C(=O)c2cc(NS(C)(=O)=O)ccc2OC[C@@H](C)N(Cc2cccnc2)C[C@H]1C	nt	nt	-4.6	nt	nt
COc1ccccc1CNc1ncc(-c2ccc(F)cc2)n1C	1.2	-24.7	-4.3	-5.5	-39.1
C[C@@H]1CN([C@H](C)CO)C(=O)c2cc(NC(=O)Nc3ccc(C(F)(F)F)cc3)ccc2O[C@@H](C)CCCCO[C@@H]1CN(C)CC1CCCCC1	-9.7	nt	78.1*	nt	nt
